An excerpt weighted towards active compounds, which were near 5.5% of everything screened.
VP16 counter: counter-screen for ROR gamma inhibitors: Gal4-VP16 reporter; Potency, µM (highest dose often 53.6 µM), for inactives: top-dose activity, negative = inhibition, hits mostly inhibitors; hit rate 3.5% among 310,000; AID 2546; Drosophila S2 Gal4-VP16 UAS-luciferase, luminescence, 20 h;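 further: Gal4-VP16 expression switched on by copper sulfate through the metallothionein promoter; on the % scale 0 is the no-effect control and ±100 the full control effect; nearly all actives have a fitted effect of over 50% in size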
Chronic BCR inh: blocks chronic active B-cell receptor signaling. ABC-DLBCL IkBa-CBG/CBR reporter, luminescence ratio, 4 h. Potency, µM (highest dose often 46.1 µM), without a hit: at the top dose activity change, negative = inhibition, hits mostly inhibitors. hit rate 0.05% among 340,000; active means well fitted inhibition curve with a large enough effect in the signal ratio, with a control signal flat, not every such curve was filed as active; inconclusive means small, poorly fitted or top-dose-only effect, or effect the other way, or a change in a side signal; the % refers to the signal ratio;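 further: plate controls were basal doxycycline-induced cells for no effect and cells given 10 µM MG132 for full effect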
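Concentration-response series (up to 46 uM) were applied to TMD8 dual-reporter cells for 4 h at 37C with doxycycline. Green/red ratio, after filter-overlap correction, defined %Activity; red signal alone was normalised to basal cells and zero luminescence.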
uPA surface inh: cell surface uPA generation inhibition. cell surface uPA generation assay, qHTS. Potency, µM (top dose mostly 38.3 µM), inactives show at the highest dose activity change, negative = inhibition, usual class: inhibitors. hit rate 0.31% among 330,000. AID 540303; active means well fitted inhibition curve with a large enough effect; inconclusive means small, poorly fitted or top-dose-only effect; inactive means no such curve, though single readings can be large or run the other way; tested in mouse RAW 264.7 cells; further: on the % scale 0 is the no-effect control and ±100 the full control effect; nearly all actives have a fitted effect of over 55% in size
Integrin act MD: integrin-mediated muscular dystrophy alleviation activation. alpha7betagal myoblasts, beta-gal FDG fluorescence, 48 h. Potency, µM (top dose mostly 38.3 µM), without a hit: at the top dose activation, hits mostly activators. hit rate 0.064% among 350,000;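 further: 100% = response of the positive control SU9516; nearly all actives have a fitted effect of over 60% in size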
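alpha7betagal+/- myoblasts (passage 13, 250/well) treated 48 h at 37C with compounds at 1:260 dilution of DMSO stock. Lysed, then beta-galactosidase activity read as FDG fluorescence (ex 480/em 540) after 30 min, with pre-read for autofluorescence.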
RORg inh: inhibitors of mouse ROR gamma transcriptional activity; P51450; Drosophila S2 Gal4-RORgamma UAS-luciferase reporter, 20 h; Potency, µM (highest dose often 53.6 µM), for inactives: top-dose activity change, negative = inhibition, usual class: inhibitors; hit rate 5.4% among 310,000; AID 2551; further: on the % scale 0 is the no-effect control and ±100 the full control effect; nearly all actives have a fitted effect of over 60% in size
Target sequence (P51450 whole entry, looked up, the tested form may be a part): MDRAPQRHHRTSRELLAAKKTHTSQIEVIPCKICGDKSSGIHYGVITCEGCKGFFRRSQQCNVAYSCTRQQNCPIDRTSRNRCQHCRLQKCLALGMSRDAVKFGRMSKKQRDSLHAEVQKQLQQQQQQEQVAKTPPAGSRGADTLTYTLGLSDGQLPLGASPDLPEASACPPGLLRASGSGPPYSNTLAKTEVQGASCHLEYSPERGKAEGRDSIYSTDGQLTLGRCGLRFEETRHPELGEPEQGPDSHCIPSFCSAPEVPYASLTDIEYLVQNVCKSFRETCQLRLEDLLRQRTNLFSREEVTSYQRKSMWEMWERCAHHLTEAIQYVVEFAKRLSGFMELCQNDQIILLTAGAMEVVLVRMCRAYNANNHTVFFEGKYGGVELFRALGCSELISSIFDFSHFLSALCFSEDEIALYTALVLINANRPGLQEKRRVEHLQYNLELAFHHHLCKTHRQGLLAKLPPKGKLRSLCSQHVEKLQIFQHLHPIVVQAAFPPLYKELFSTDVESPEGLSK
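Schneider cells (Drosophila), stable Gal4 DBD–ROR gamma + UAS-luc; 1 hr cmpd preincubation; Cu2+ induction 700 uM final; 20 hr ambient; luminescence.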
Mito fusion act: mitochondrial division inhibition or fusion activation | S. cerevisiae fusion-defective mutant growth rescue, CellTiterGlo 48 h | Potency, µM (top dose mostly 46.1 µM), inactives show at the highest dose growth rescue (activation), usual class: activators | hit rate 0.23% among 320,000 | AID 485298; further: % of control where 0% means no effect; nearly all actives have a fitted effect of over 45% in size
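Read-out: ATP-based luminescence (CellTiterGlo, 10 min ambient) reporting growth of fusion-defective ts yeast after 48 hours at 37C on glycerol/ethanol YPEG medium in the presence of compound.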
* = called active by the depositor; ? = inconclusive; . = no result shown; ! = a repeat was not active; [ ] = remark or other dose. Unless noted, the call rests on the fitted dose curve; in most records, active means well fitted curve in the direction sought with a large enough effect; inconclusive means small, poorly fitted or top-dose-only effect, or another doubt; inactive means no such curve, though single readings can be large; an effect the other way counts as inactive or inconclusive. Potency means the concentration at half of the fitted maximal effect.

SMILES	VP16 counter	Chronic BCR inh	uPA surface inh	Integrin act MD	RORg inh	Mito fusion act
Cc1ccc(-n2nnc(-c3nccn3C)n2)cc1	?	?	3.16µM*	21.2%	?	-7.1%
Fc1ccc(-c2nnc(Cc3nnc(-c4ccc(F)cc4)o3)o2)cc1	?	-0.2%	.	1.3%	5.01µM*	3.2%
Cc1cccc(OCc2n[nH]c(=S)o2)c1	-9.3%	?	-3.4%	-6.8%	-37.7%	3.0%
CCCCCCCc1c(C#N)c(N)[nH]c(=S)c1C#N	-24.0%	19.1%	-2.5%	-28.6%	8.91µM*	23.9%
CCCCCCCC/C=C\C/C=C\C/C=C\CCCC(=O)NCCO	2.2%	.	.	.	-17.5%	.
CCCc1cc(-c2n[nH]c(=S)n2CC)cs1	11.2µM*	-11.6%	17.7%	8.3%	7.08µM*	0.1%
CC(C)C[C@H](NC(=O)c1[nH]cnc1C(=O)Nc1ccc(CNC(=O)OC(C)(C)C)cc1)C(=O)OC(C)(C)C	8.91µM*	11.3%	?	-44.3%	3.16µM*	3.0%
CCC1=NN(C(=O)Cc2ccc([N+](=O)[O-])cc2)C(O)(C(F)(F)F)C1 (stereo not given)	9.9%	?	3.8%	-3.6%	?	5.6%
CC1CCCC(NC(=O)COC(=O)CCC2CCCC2)C1C (stereo not given)	0.562µM*	1.7%	4.8%	-14.6%	-6.5%	4.3%
CCCCC(c1nnnn1CC1CCCO1)N1CCN(c2nc3ccccc3s2)CC1 (stereo not given)	17.9%	-1.4%	-2.9%	-28.6%	41.6%	14.1µM*
Cc1cccc(NC(=O)CSc2nc(-c3ccco3)nc3cc(=O)[nH]n23)c1	.	?	.	.	.	-0.8%
CC(C)COc1ccc(CSCCNC(=S)Nc2ccccc2)cc1	3.16µM*	9.6%	-4.7%	-50.4%	1.12µM*	-11.5%
CCCSc1nnc(NC(=O)c2nc(SC)ncc2Cl)s1	-38.6%	-19.8%	9.8%	-8.5%	12.6µM*	10.4%
Cc1cnc(CN2CCCC(C(=O)c3ccc4c5c(cccc35)CC4)C2)[nH]1 (stereo not given)	-26.1%	?	-4.2%	-28.0%	11.2µM*	-15.9%
Cc1nc(=S)n(-c2ccccc2)[nH]1	?	4.2%	-1.3%	-6.6%	?	-7.6%
O=c1c2cccnc2[nH]c(=S)n1CCC1=CCCCC1	1.58µM*	6.4%	0.0%	14.1%	0.891µM*	-5.2%
CN(C)c1ccc(-c2cc(C3C4C=CCCC4(C)C(=O)N3Cc3ccccc3)ccc2F)cc1 (stereo not given)	-11.2%	.	.	.	16.4%	.
COc1ccc(CCNCc2csc3nc4ccccc4n23)cc1OC	6.31µM*	-0.8%	-12.7%	-26.2%	-33.8%	-0.3%
N#C/C(=C(/O)c1ccc(C(=O)c2ccccc2)cc1)c1nc2ccccc2[nH]1	14.4%	2.6%	0.7%	5.5%	4.8%	2.0%
C=CCSCC=C	6.6%	.	.	.	10.2%	.
O=C1N(c2ccccc2C(F)(F)F)O[C@]1(c1ccccc1)C1CCCC1	.	3.1%	-18.9%	13.3%	.	-36.2%
COc1ccc(C(=O)N2N=C(c3cccc(OC)c3)CC2(O)C(F)(F)F)cc1 (stereo not given)	-67.9%	-15.5%	4.2%	1.6%	11.2µM*	8.3%
CCCCOC(=S)NC(=O)c1sc2ccccc2c1Cl	?	?	-7.8%	2.3%	5.62µM*	-5.6%
Nc1nn(-c2ccccc2)c(N)c1N=Nc1ccccc1	-0.3%	?	5.01µM*	-7.2%	-12.1%	4.7%
CCOc1ccc(NC(=O)Nc2cccc(C(=O)O)c2)cc1	5.01µM*	?	-13.9%	2.8%	5.01µM*	-1.3%
SMILES	VP16 counter	Chronic BCR inh	uPA surface inh	Integrin act MD	RORg inh	Mito fusion act
Nc1nonc1N/N=C/c1c(O)ccc2ccccc12	-2.5%	7.9%	-7.9%	-9.0%	11.2µM*	1.4%
Cc1scc(C(=O)N/N=C/c2ccc([N+](=O)[O-])o2)c1C	7.08µM*	?	.	.	3.98µM*	-4.8%
C=CCn1c(C)cc(C(=O)COC(=O)[C@@H](NC(=O)c2ccccc2Cl)C(C)C)c1C	12.6µM*	4.8%	-0.6%	-18.4%	14.1µM*	-1.5%
O=C(NCCCCc1ccccc1)C1CCCC1	17.0%	0.9%	4.9%	21.0%	-20.7%[1.91 µM]	0.7%
CC1=CC2=NC(=O)/C(=C\c3cccn3CCOc3ccccc3)C(=N)N2O1	-7.8%	?	-19.2%	-26.1%	0.6%	?
CCn1c(NCc2cc(OC)ccc2OC)nc2ccccc21	24.0%	-4.4%	1.3%	-3.1%	-26.0%	2.3%
O=Cc1ccc(OC2C=CC(C#Cc3ccccc3)OC2CO)cc1 (stereo not given)	5.5%[10 µM]	.	.	.	4.3%[10 µM]	.
Brc1ccc(C2=N[C@@H](Cc3ccccc3)CO2)cc1	-9.8%	.	.	.	?	.
COCCNC(=O)c1cccc(S(=O)(=O)N2CC3(C)CC2CC(C)(C)C3)c1 (stereo not given)	.	-2.1%	3.98µM*	-0.5%	.	3.7%
CC(OC(=O)Cn1cc(C(F)(F)F)ccc1=O)C(=O)N(C)c1ccccc1 (stereo not given)	.	1.5%	0.8%	14.3%	.	.
Cc1ccccc1CSc1nccn1-c1ccccc1	12.6µM*	15.7%	1.9%	25.7%	2.51µM*	-8.6%
C[C@]12CC[C@@H]3c4ccc(O)cc4CC[C@H]3[C@@H]1CCC2=O	-21.0%	?	?	.	-7.5%	5.8µM*!
Fc1cccc(COc2ccccc2C(=S)N2CCCC2)c1	2.9%	?	-5.9%	-3.3%	11.2µM*	-1.9%
O=C(Nc1cccc(NC(=S)NC(=O)c2cccs2)c1)c1ccccc1	?	?	-3.1%	12.9%	10µM*	-4.1%
CCN1CCN(c2ccc(S(=O)(=O)N3CCCCC3)cc2NC(=O)COc2ccccc2)CC1	.	-9.3%	-5.6%	5.1%	.	-2.1%
Nc1[nH]c(N=NC(=O)c2ccc(F)cc2)c2ccccc12	14.1µM*	?	-3.6%	-11.4%	3.55µM*	6.4%
Cc1cc(/C=N/n2cnnc2)c(C)n1-c1ccc2c(c1)OCO2	0.6%	-4.1%	.	0.0%	36.6%	-2.5%
CSc1nnc(NC(=O)c2nc(S(=O)(=O)Cc3ccccc3)ncc2Cl)s1	?	?	-3.4%	-73.6%	12.6µM*	-4.9%

Screening data: PubChem, National Center for Advancing Translational Sciences (NCATS)
